Test results taken from publication PMC5540273 (PLoS ONE, 2017).

What was measured:
Conditions in all cases: concentration: 1 μM, replicates: in singlicate; n = 1
CAMK1 = test system: CAMK1
CAMK2A = test system: CAMK2A
CAMK2B = test system: CAMK2B
CAMK2D = test system: CAMK2D
CAMK2G = test system: CAMK2G
CAMK4 = test system: CAMK4
CAMKK1 = test system: CAMKK1
CAMKK2 = test system: CAMKK2
CASK = test system: CASK
CDC2L1 = test system: T1, CDC2L1
T1 construct: gene CDK11B
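Note: KINOMEscan kinase panel screen.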

| SMILES | %Inh (CAMK1) [%] | %Inh (CAMK2A) [%] | %Inh (CAMK2B) [%] | %Inh (CAMK2D) [%] | %Inh (CAMK2G) [%] | %Inh (CAMK4) [%] | %Inh (CAMKK1) [%] | %Inh (CAMKK2) [%] | %Inh (CASK) [%] | %Inh (CDC2L1) [%] |
| --- | --- | --- | --- | --- | --- | --- | --- | --- | --- | --- |
| Fc1cc(Cl)ccc1Nc1ccnc2cc(-c3ccc(CN4CCSCC4)o3)ccc12 [GW560106] | 21 | 0 | 0 | 5 | 17 | 0 | 25 | 21 | 0 | 0 |
| COc1cc(Nc2nccc(N3CCC(NS(=O)(=O)c4ccc(NC(C)=O)cc4)CC3)n2)cc(OC)c1OC [GSK1379825] | 37 | 0 | 0 | 7 | 12 | 0 | 23 | 8 | 19 | 0 |
| CN(C)c1ncnc2nc[nH]c12 [SKF-31736] | 0 | 12 | 0 | 29 | 29 | 0 | 15 | 25 | 41 | 0 |
| O=C(Nc1n[nH]c2cc(-c3cccs3)ccc12)C1CC1 [SB-731284] | 11 | 0 | 0 | 0 | 0 | 0 | 17 | 0 | 49 | 0 |
| Nc1ncc(-c2ccc3nccc(-c4ccncc4)c3c2)cc1S(=O)(=O)N1CCCCC1 [GSK1693850] | 18 | 4 | 0 | 0 | 14 | 0 | 24 | 33 | 24 | 0 |
| CN(c1ccc2c(c1)nc(NCc1ccccc1)n2C)c1ccnc(Nc2ccc(CS(C)(=O)=O)cc2)n1.Cl [GW811603] | 0 | 0 | 0 | 0 | 0 | 0 | 14 | 0 | 0 | 94.2 |
| CC(C)c1nc(-c2ccc(F)c(NS(=O)(=O)c3c(F)cccc3F)c2)c(-c2ccnc(Nc3ccc(N4CCOCC4)nc3)n2)s1 [GSK1804250] | 54 | 0 | 0 | 7 | 27 | 0 | 17 | 21 | 0 | 0 |
| Cc1nn2c(=O)cc(N3CCO[C@H](C)C3)nc2n1Cc1cccc(Cl)c1Cl [GSK2373693] | 0 | 0 | 0 | 10 | 5 | 5 | 20 | 2 | 75 | 0 |
